Screening data: PubChem, several laboratories
LYP act – activators of human LYP (PTPN22) phosphatase; hit rate 0.11% among 96,000; activation, % at 2 µM; recombinant LYP, DiFMUP fluorescence; 0 = plate median, 100 = signal doubled; Q9Y2R2;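 active = activation at 2 µM above a set limit, the mean plus 5 SD, cut at about 37% in these data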
Target sequence (Q9Y2R2 whole entry, looked up): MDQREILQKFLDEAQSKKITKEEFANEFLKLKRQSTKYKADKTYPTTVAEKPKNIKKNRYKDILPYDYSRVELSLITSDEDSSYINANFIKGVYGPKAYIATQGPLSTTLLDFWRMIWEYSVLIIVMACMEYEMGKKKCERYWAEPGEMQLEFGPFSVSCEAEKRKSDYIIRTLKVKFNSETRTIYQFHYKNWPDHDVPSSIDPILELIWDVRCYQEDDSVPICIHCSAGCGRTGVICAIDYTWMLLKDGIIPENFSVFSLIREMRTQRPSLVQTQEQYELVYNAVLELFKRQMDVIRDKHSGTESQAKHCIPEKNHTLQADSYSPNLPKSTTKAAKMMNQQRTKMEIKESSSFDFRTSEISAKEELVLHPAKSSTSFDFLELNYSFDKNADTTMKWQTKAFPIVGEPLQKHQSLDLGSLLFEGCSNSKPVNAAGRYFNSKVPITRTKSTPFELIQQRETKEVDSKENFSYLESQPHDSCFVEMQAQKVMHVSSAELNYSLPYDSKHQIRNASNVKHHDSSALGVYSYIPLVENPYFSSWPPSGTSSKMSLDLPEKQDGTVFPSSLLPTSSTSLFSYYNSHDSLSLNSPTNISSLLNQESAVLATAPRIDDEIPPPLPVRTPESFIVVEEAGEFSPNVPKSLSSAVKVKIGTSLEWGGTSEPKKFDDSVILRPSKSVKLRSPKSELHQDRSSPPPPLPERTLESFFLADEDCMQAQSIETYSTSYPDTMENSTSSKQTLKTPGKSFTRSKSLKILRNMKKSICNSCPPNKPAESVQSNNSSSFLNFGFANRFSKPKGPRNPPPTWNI
LYP inh 2 – LYP (human) phosphatase inhibition; inhibition, % at 2 µM; hit rate 0.21% among 96,000; Q9Y2R2; recombinant LYP catalytic domain, DiFMUP fluorescence; AID 640;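 active = inhibition at 2 µM at or above a set limit, the screen mean plus 3 SD, cut at about 24% in these data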
Measles CPE – protection of cells from measles virus; Measles virus-infected cells, CPE protection, absorbance; protection (pct of control), % at 4 µM; hit rate 1.5% among 140,000; AID 841; in the data active = protection mostly above about 24%, no sharp cut-off; inactive = mostly below about 26%
Large screens that a line does not name were inactive. Only some compounds are listed: those with a hit (about 1.7% of all), similar ones and a draw of the others.

CC(C)(C)c1cc(C(=O)O)n[nH]1	none
CCC1C(=O)N(C)CCc2ccccc21 (stereo not given)	none (no result: LYP act, LYP inh 2)
Cc1ccc2nc(Cl)c(/C=N/NC(=O)[C@H]3C[C@@H]3c3ccccc3)cc2c1	none (no result: LYP act, LYP inh 2)
Cc1ccc(S(=O)(=O)CNC(=S)c2cccc(Cl)c2)cc1	Measles CPE 43.2 (no result: LYP act, LYP inh 2)
COC(=O)COC(=O)c1ccc(-n2nnnc2SC)cc1	Measles CPE 53.7
CC(=O)Nc1ccc(S(=O)(=O)NNC(=O)COc2cccc(C)c2)cc1	none
O=C(Nc1ccc(Cl)cc1)N1CCN(c2ccc3nnc(-c4ccc(F)cc4)n3n2)CC1	none (no result: LYP act, LYP inh 2)
Cc1cc(C(C)(C)C)cc(S(=O)(=O)Nc2ccc(O)c(C(=O)O)c2)c1C	Measles CPE 36.0
Cc1ccccc1N/C(SCc1cccc(Br)c1)=C(/C#N)C(N)=O	none (no result: LYP act, LYP inh 2)
O=C1C(=C2SCCCS2)CC/C1=C\c1ccc(F)cc1	Measles CPE 43.6
CCOC(=O)C1=C(N)n2c(s/c(=C/c3ccco3)c2=O)=C(C(=O)OC)C1c1ccco1 (stereo not given)	none
Cn1c(=O)n(C)c2cc(/C=N/NC(=O)c3ccc(Cl)cc3Cl)ccc21	none
O=C(NCc1ccco1)C1(c2ccccc2)CCCC1	none
Cc1cc(C)n2nc(SCc3cc(=O)oc4cc(O)ccc34)nc2n1	LYP inh 2 29
CN1CCN(C(=O)c2ccc3c(=O)n(Cc4ccco4)c(=S)[nH]c3c2)CC1	none
Cc1nccc(-c2ccc(-n3cnc4ccccc43)cc2)n1	Measles CPE 29
Cn1ncc(Br)c1C(=O)OCC(=O)Nc1nc(-c2ccccc2)cs1	Measles CPE 35
COc1ccc([N+](=O)[O-])cc1NC(=O)C(C)c1ccccc1 (stereo not given)	none (no result: LYP act, LYP inh 2)
Cc1ccc(S(=O)(=O)N(C)C)cc1NC(=O)CCNC(=O)c1ccccc1Cl	Measles CPE 53.5 (no result: LYP act, LYP inh 2)
Cn1cccc1C(=O)C(=O)Nc1ccc(Cl)cc1	Measles CPE 40.8
Cc1cc(C)c(NS(=O)(=O)c2ccc3c(c2)NC(=O)CC(=O)N3)c(C)c1	none (no result: LYP act, LYP inh 2)
C=CCn1c(C)cc(C(=O)COc2ccc(C)nc2[N+](=O)[O-])c1C	none (no result: LYP act, LYP inh 2)
CC(=O)Nc1ccc(S(=O)(=O)NNC(=O)COc2cc(C)ccc2C(C)C)cc1	Measles CPE 54
CCC(=O)Nc1nonc1-c1nc2ccccc2n1Cc1ccccc1	none
O=C(/C=C/c1ccc([N+](=O)[O-])cc1)Nc1cccnc1	none
CC(C)C(OC(=O)c1ccco1)C(=O)NC1CCCCC1 (stereo not given)	none
CCCOc1ccc(C(=O)N2CCCC2C(=O)O)cc1 (stereo not given)	none
CC(C)(C)c1ccc(C(=O)NC(Cc2ccccc2)C(=O)O)cc1 (stereo not given)	none
CC1Cc2ccccc2N1C(=O)CSc1nnc(Cn2nnc3ccccc32)n1C (stereo not given)	Measles CPE 36
COc1ccc(C(C)NC(=S)NC2CCCC2)cc1OC (stereo not given)	none (no result: LYP act, LYP inh 2)
COc1ccc(C(=O)N2CCc3ccccc32)cc1	Measles CPE 28
CC12CCC(C(=O)O)(C/C1=N\O)C2(C)C (stereo not given)	none
CCOC(=O)C1=C(C)NC2=C(C(=O)C(C(=O)OCC)C(c3ccco3)C2)C1c1ccccn1 (stereo not given)	Measles CPE 49.6
CC(C)Cc1cc(C(=O)O)n[nH]1	Measles CPE 19
Cc1cc(C)n2nc(SCn3nnc4ccccc4c3=O)nc2n1	none
CCOC(=O)C1=C(C)NC2=C(C(=O)C(C(=O)OCC)C(c3ccccc3OC)C2)C1c1ccccn1 (stereo not given)	none
Cc1nc(OCC(=O)c2ccc(Cl)cc2)c(C#N)c2c1COC(C)(C)C2	none
CC(C)CSc1nsc(N)n1	none
Cc1ccc(-n2c(C)cc(C(=O)CSc3n[nH]c(N)n3)c2C)cc1	none
NC(=O)NC(CC(=O)OCC(=O)NC(=O)NCc1ccco1)c1ccc(Cl)cc1 (stereo not given)	none
O=C(NCCc1ccccc1)c1ccc2nc(-c3ccco3)c(-c3ccco3)nc2c1	none
Cc1ccc(C(=O)N/N=c2\sc3ccccc3n2C)cc1	none (no result: LYP act, LYP inh 2)
S=c1[nH]nc(COc2ccccc2)n1/N=C/C=C/c1ccccc1	none (no result: LYP act, LYP inh 2)
CCCSc1nnc(NC(=O)Nc2ccc(F)cc2)s1	Measles CPE 43.0 (no result: LYP act, LYP inh 2)
O=C(NC1CC2CCCC(C1)N2C(=O)Nc1ccccc1)c1ccncc1 (stereo not given)	none
COC(=O)c1cc(NC(=O)CC2SCCNC2=O)cc(C(=O)OC)c1 (stereo not given)	Measles CPE 48.0
Cc1ccc(-c2cccc(C(=O)NCc3ccccc3)n2)c2ccccc12	none (no result: LYP act, LYP inh 2)
CCCCn1c(N)c(N(CCC(C)C)C(=O)COC(=O)c2ccco2)c(=O)[nH]c1=O	Measles CPE 31.1 (no result: LYP act, LYP inh 2)
Fc1ccc(CN2CCN(c3ncccn3)CC2)cc1	Measles CPE 36.0
O=C(CC(c1ccccc1)c1ccco1)Nc1nccs1 (stereo not given)	Measles CPE 25 (no result: LYP act, LYP inh 2)
CN(C)c1ccc(C=C(c2nnnn2-c2ccccc2)c2nnnn2-c2ccccc2)cc1	Measles CPE 22.6 (no result: LYP act, LYP inh 2)
O=C(CNC(=O)c1ccco1)NCC(=O)OCc1cccc(Cl)c1	none
CCN(CC)S(=O)(=O)c1cc(NC(=O)CCNC(=O)c2ccccc2Cl)ccc1C	none (no result: LYP act, LYP inh 2)
C=CCNC(=O)C12CCC(C)(C(=O)C1Br)C2(C)C (stereo not given)	none (no result: LYP act, LYP inh 2)
Cc1cc(C)c(C)c(S(=O)(=O)N2CCC(C(=O)Nc3ccccc3N3CCOCC3)CC2)c1C	none (no result: LYP act, LYP inh 2)
CCOc1ccc(OCCCN(C)C)cc1	none
O=c1oc(-c2ccco2)nc2c1cnn2-c1ccccc1	none
O=c1c2c3c(sc2nc2n1CCCC2)CCCC3	none
Cc1c(CCO)sc[n+]1CC(=O)OCCC12CC3CC(CC(C3)C1)C2	none (no result: LYP act, LYP inh 2)
O=C(CSc1cccc[n+]1[O-])Nc1cc2c(cc1Cl)C(=O)c1ccccc1C2=O	Measles CPE 24 (no result: LYP act, LYP inh 2)
COC(=O)CC(NS(=O)(=O)c1cccs1)c1cccc2ccccc12 (stereo not given)	none
CCOC(=O)N1CCC(N(CCOC)C(=O)Nc2ccc(CC)cc2)CC1	none (no result: LYP act, LYP inh 2)
COc1cc(OC)cc(C(=O)NC(=S)NCc2ccco2)c1	none
CCC(=O)Nc1ccc(S(=O)(=O)Nc2ccc(Cl)nn2)cc1	none (no result: LYP act, LYP inh 2)
Cc1ccc(/C=N/Nc2nnc(Cl)c3ccccc23)cc1	none (no result: LYP act, LYP inh 2)
CC(C)N(C(=O)CSc1nnc(Cn2nnc3ccccc32)n1C)C(C)C	none
O=C(CN1C(=O)NC2(CCCCCC2)C1=O)NCc1ccco1	none
COc1ccc(OCCC(=O)OCC(=O)Nc2cccc(Br)c2)cc1	Measles CPE 41 (no result: LYP act, LYP inh 2)
CCNC(=S)NNC(=O)C1CCCCC1	Measles CPE 28
CCCn1c(=O)[nH]c(=O)c2[nH]cnc21	none (no result: LYP act, LYP inh 2)
COc1ccc([N+](=O)[O-])cc1NC(=S)NC(NC(=O)C(c1ccccc1)c1ccccc1)C(Cl)(Cl)Cl (stereo not given)	Measles CPE 77.3
O=c1cc(N2CCCCC2)c(-c2ccccc2)nn1Cc1ccccc1Cl	none
CCOC(=O)c1c(C2CC2)csc1NC(C)=O	Measles CPE 35.9
CC(C)CN(CC(C)C)c1nnc(N)s1	Measles CPE 28.4 (no result: LYP act, LYP inh 2)
COc1ccc(/C=C2/N=C(SC3CCOC3=O)N(c3cccc(OC)c3)C2=O)cc1 (stereo not given)	none (no result: LYP act, LYP inh 2)
COc1ccc(OC)c(N(CC(=O)Nc2ccccc2C(=O)NCc2ccco2)S(C)(=O)=O)c1	none
COc1cccc(C=Nc2ccccc2C(=O)Nc2nccs2)c1OC	none
